# High-throughput results from PubChem.
# The list is not random: actives were taken first. Their share in the collection is about 32%.
# CYP2C9 inh = inhibitors of human CYP2C9; CYP2C9 Supersomes, luciferin-H conversion, luminescence; inhibition, % at 5 µM; 96,000 tested, 20% active; AID 777;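 active means blocking of liver enzyme CYP2C9 beyond about 50% at 5 µM, limit read from the data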
# Target sequence (P11712 whole entry, looked up): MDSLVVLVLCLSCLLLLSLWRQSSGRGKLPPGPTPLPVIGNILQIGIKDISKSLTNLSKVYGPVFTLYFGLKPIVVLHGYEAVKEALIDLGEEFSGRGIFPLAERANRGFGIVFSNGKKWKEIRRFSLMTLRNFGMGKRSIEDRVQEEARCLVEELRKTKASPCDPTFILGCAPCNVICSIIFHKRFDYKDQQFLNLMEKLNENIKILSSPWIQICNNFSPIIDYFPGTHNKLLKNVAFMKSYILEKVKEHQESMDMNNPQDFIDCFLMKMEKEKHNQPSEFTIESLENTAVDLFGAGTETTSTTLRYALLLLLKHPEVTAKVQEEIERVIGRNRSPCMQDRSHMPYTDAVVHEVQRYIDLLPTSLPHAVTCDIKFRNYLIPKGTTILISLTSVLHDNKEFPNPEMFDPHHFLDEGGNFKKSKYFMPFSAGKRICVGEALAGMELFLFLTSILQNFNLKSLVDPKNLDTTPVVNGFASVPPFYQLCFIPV
# CYP2C19 inhib = human CYP2C19 inhibition. AID 778. P33261. CYP2C19 Supersomes, luciferin-H EGE luminescence, 30 min. 96,000 tested, 21% active. inhibition, % at 5 µM;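 active means CYP2C19 inhibition above a set limit at 5 µM in the primary screen, cut at about 50% in these data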;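 further: plate controls were negative control wells for no effect and 2.5 mM tranylcypromine positive control for full effect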
# CYP2C9 act = activators of human CYP2C9. recombinant CYP2C9, luciferin-H conversion, luminescence; active compounds read high; factor 1 = untreated enzyme, 0 = blocked. AID 1024. activation factor at 5 µM. 96,000 tested, 1.4% active;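 active means activation factor of 2 or more for CYP2C9 at a 5 µM dose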;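 further: 0 = sulfaphenazole-blocked wells and 1 = vehicle-only wells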
# PostGolgi yeast = growth inhibition of a yeast mutant, post-Golgi transport screen. post-Golgi transport phenotypic cell assay. inhibition, % at 10 µM. 98,000 tested, 0.9% active. AID 739;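 further: yeast cells grown in 1536-well plates; yeast grown about 18 h at 30C before absorbance read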
# PostGolgi ctrl = inhibits growth of the yeast control strain; efflux-deficient yeast background strain, growth absorbance A615, 16 h; inhibition, % at 10 µM; 98,000 tested, 5% active
# CYP2C19 act = cytochrome P450 2C19 (human) activation; 96,000 tested, under 10 active; P33261; recombinant CYP2C19, luciferin-H EGE luminescence; active compounds read high; 0 = fully inhibited enzyme, 1 = untreated enzyme; activation factor at 5 µM;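 active means activation factor of at least 2 at 5 µM in the primary screen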;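 further: 0 = wells with 2.5 mM tranylcypromine and 1 = vehicle-only wells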
# * = called active by the depositor; / = no result shown. Unless noted, no stated cut-off is given here; in the data, active means inhibition above about 30%; inactive means the rest.
SMILES,CYP2C9 inh,CYP2C19 inhib,CYP2C9 act,PostGolgi yeast,PostGolgi ctrl,CYP2C19 act
COc1ccc(-c2cn[nH]c2N)cc1,9,16,0.9,-4,-1,0.8
CN=C(Nc1ccc(Cl)cc1)c1cccc(C(F)(F)F)c1,23,74*,0.8,6,4,0.3
Cc1ccc2nc(NCC(=O)O)nc(-c3ccccc3)c2c1,12,-2,0.9,-3,5,1
O=S(=O)(NCC1CC1)c1cccc(S(=O)(=O)N2CCCC2)c1,11,36,0.9,2,4,0.6
Nn1c(Cc2cccc3ccccc23)nnc1SC1CCOC1=O (configuration not stated),-191,55*,2.9*,-4,6,0.4
COCCNCCOc1ccccc1-c1ccccc1,13,59*,0.9,7,-5,0.4
Cc1ccc(Cn2c(N3CCCCCC3)nc3c2c(=O)[nH]c(=O)n3C)cc1,0,3,1,6,43*,1
Cc1ccccc1NC(=O)c1sc2nc[nH]c(=O)c2c1C,-22,-9,1.2,-3,1,1.1
O=C(CN1CCN(Cc2ccccc2)CC1)Nc1cccc(C(F)(F)F)c1,51*,55*,0.5,3,3,0.4
COC(=O)C1=C(C)Nc2c(c(=O)n(C)c(=O)n2C)C1c1cccs1 (configuration not stated),73*,83*,0.3,-4,-1,0.2
O=P(CCC(F)(F)F)(CCC(F)(F)F)CCC(F)(F)F,-10,-9,1.1,-3,4,1.1
CC(=O)C1=C(O)C(=O)N(CCN2CCOCC2)C1c1ccccc1 (configuration not stated),15,-3,0.8,-6,-3,1
CCOC(=O)c1ccc(N=c2sc(C(=O)OC)cc(=O)n2CCCN2CCOCC2)cc1,27,38,0.7,-9,2,0.6
COc1cc(/C=N/NC(=O)Nc2cccc3nsnc23)cc(OC)c1OC,56*,5,0.4,16,1,0.9
O=S(=O)(N/N=C1/CC(c2ccccc2)Oc2ccccc21)c1ccc(Br)cc1 (configuration not stated),65*,27,0.4,-5,38*,0.7
Cc1onc(-c2ccccc2Cl)c1C(=O)OCn1nnc2ccccc2c1=O,4,33,1,0,14,0.7
O=C(O)/C=C/c1ccccc1Oc1ccccc1,2,-2,1,-9,5,1
Cn1c(CNc2nc(-c3ccccc3)cs2)nnc1SCC(=O)N1CCc2ccccc21,33,37,0.7,-10,-1,0.6
CC(OC(=O)c1nsc(Cl)c1Cl)C(=O)NCc1ccco1 (configuration not stated),56*,67*,0.4,-8,9,0.3
COc1ccc(OC)c(C2c3c(oc4ccccc4c3=O)C(=O)N2CCCN(C)C)c1 (configuration not stated),24,11,0.8,14,5,0.9
CC(C)CNc1nc2c(c(=O)n(C)c(=O)n2C)n1Cc1cccc(Br)c1,30,35,0.7,-10,19,0.6
Cc1ccccc1CN(c1ccc(C(=O)N2CCc3ccccc3C2)cc1)S(C)(=O)=O,63*,55*,0.4,-2,12,0.5
O=C(CSc1nnnn1-c1ccccc1)NC(=O)NCc1ccco1,-36,-1,1.4,-10,5,1
Cc1cc(C(=O)OCC(=O)c2ccc3c(c2)OCCO3)c(C)o1,40,86*,0.6,20,-11,0.1
CC1CCCCN1CCNC(=O)c1cnn2ccccc12 (configuration not stated),28,-9,0.7,-6,1,1.1
SMILES,CYP2C9 inh,CYP2C19 inhib,CYP2C9 act,PostGolgi yeast,PostGolgi ctrl,CYP2C19 act
CCOC(=O)c1c(C)nc(C)c(C(=O)OCC)c1-c1ccccc1,/,/,/,-1,24,/
CCN1CCCC1CNS(=O)(=O)c1cc(Br)cc2c1N(C(=O)C1CC1)CC2 (configuration not stated),48,-5,0.5,12,6,1
COc1ccc(OC)c(S(=O)(=O)N2C(C)CCCC2C)c1 (configuration not stated),85*,93*,0.1,4,-11,0.1
CC1(C)Nc2ccc(O)cc2-c2c1ssc2=S,/,/,/,4,7,/
CCOC(=O)c1ccc(S(=O)(=O)N2CCC(C(=O)OCC)CC2)cc1,19,19,0.8,0,1,0.8
N#CC1=C(N)N(c2ccccc2)C2=C(C(=O)CCC2)C1c1ccsc1 (configuration not stated),30,16,0.7,2,-1,0.8
COC(=O)c1nn(-c2ccccc2)ccc1=O,5,5,1,0,-7,0.9
CCOC(=O)c1nnc(-c2ccccc2)nc1NCc1ccc(Cl)cc1,48,14,0.5,15,39*,0.9
CC(Oc1ccc(Cl)cc1Cl)C(=O)NCCCN1CCOCC1 (configuration not stated),-10,58*,1.1,8,22,0.4
COc1cc(C(=O)N2CCN(C(=O)C(Cc3cc(C)ccc3C)NC(C)=O)CC2)cc(OC)c1OC (configuration not stated),/,/,/,1,10,/
CCOC(=O)N1CCN(Cc2nc(N)nc(Nc3ccc(OCC)cc3)n2)CC1,11,8,0.9,-8,-2,0.9
Cc1cccc2cc3c(nc12)SC(=NCC1CCCO1)N(Cc1ccco1)C3 (configuration not stated),57*,23,0.4,7,27,0.8
COc1cccc(C(=O)Nc2ccc(Cl)c(C(F)(F)F)c2)c1,62*,35,0.4,1,22,0.7
Cc1ccc(Nc2nc(-c3c(C)nc4ccccn34)cs2)cc1,-92,67*,1.9,-9,75*,0.3
COc1ccccc1C1CC(c2ccc(Cl)cc2)Nc2ncnn21 (configuration not stated),70*,98*,0.3,4,3,0
O=C(OC1CCS(=O)(=O)c2sccc21)c1ccccc1 (configuration not stated),35,56*,0.7,-3,7,0.4
CCOC(=O)C1CCN(C(=O)Cn2cccc2C(=O)c2ccccc2)CC1,3,6,1,4,7,0.9
c1ccc(-c2ccc(-c3nc(-c4ccncc4)no3)cc2)cc1,72*,80*,0.3,-4,9,0.2
COCCCNC(=O)C1CCC(=O)N1Cc1ccccc1Cl (configuration not stated),9,6,0.9,1,6,0.9
CCOc1ccc(C2CC(c3ccccc3C)n3ncnc3N2)cc1 (configuration not stated),3,64*,1,12,9,0.4
CCCOC(=O)C1=C(C)NC2=C(C(=O)CCC2)C1c1cccc(OC)c1OC (configuration not stated),20,78*,0.8,13,3,0.2
CCCNC(=S)NC1CC2CCC(C1)N2Cc1ccccc1 (configuration not stated),-2,18,1,-1,0,0.8
